Compound activity (PubChem)
Mtb FBA inh: inhibits M. tuberculosis FBA enzyme | P9WQA3 | purified M. tuberculosis FBA, fluorescence read-out | inhibition, % at 1 µM | hit rate 2.3% among 360,000 | AID 588726; in the data active means inhibition above about 27%;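 further: 0% = vehicle and 100% = reference inhibitor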
Target sequence (P9WQA3 whole entry, looked up): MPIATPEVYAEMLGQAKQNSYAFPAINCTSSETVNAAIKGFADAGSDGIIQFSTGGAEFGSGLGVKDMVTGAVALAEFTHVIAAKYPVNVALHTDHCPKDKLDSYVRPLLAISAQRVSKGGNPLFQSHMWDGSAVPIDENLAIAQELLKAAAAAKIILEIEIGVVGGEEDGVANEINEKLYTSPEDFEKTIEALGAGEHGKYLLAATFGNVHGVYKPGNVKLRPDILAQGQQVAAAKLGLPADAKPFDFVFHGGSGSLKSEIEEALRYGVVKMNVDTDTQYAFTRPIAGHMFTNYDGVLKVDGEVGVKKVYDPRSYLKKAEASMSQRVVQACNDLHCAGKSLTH
PrPC surface inh: cell surface PrPC inhibition, primary TR-FRET screen; P04156; TR-FRET read-out; inhibition, % at 13.8 µM; hit rate 0.43% among 370,000; AID 720596; in the data active means inhibition above about 24%; further: 0% = median of the test wells and 100% = reference compound wells
GDH-TPI counter: inhibits GDH-TPI coupling enzymes, artifact for Mtb FBA screen; AID 588335; inhibition, % at 4.8 µM; hit rate 1.2% among 360,000; GDH-TPI coupled enzyme counterscreen, NADH absorbance; in the data active means inhibition above about 30%;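 further: 0% = DMSO wells and 100% = wells lacking the enzyme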
3CLpro inhibitor: SARS-CoV 3CLpro protease inhibition; P0C6X7; hit rate 0.14% among 290,000; AID 1706; inhibition, % at 6 µM; recombinant SARS-CoV 3CLpro, quenched FRET peptide cleavage; in the data active means inhibition above about 12%
BH1578 lux ind: induces V. cholerae light production without autoinducers | activation, % at 18.7 µM | hit rate 0.16% among 350,000 | V. cholerae BH1578 lux reporter, luminescence, 6 h; in the data active means activation mostly above about 9.7%, no sharp cut-off
Numbers without * were called inactive; i = inactive; / = no result shown; + = active, no number. A selection: hits, their analogues and other compounds. The true share with any hit is near 3.9%.

SMILES	Mtb FBA inh	PrPC surface inh	GDH-TPI counter	3CLpro inhibitor	BH1578 lux ind
O=C1NC(=S)N/C1=C/c1cc([N+](=O)[O-])ccc1O	-21	-22	34*	1	i
Cc1ccc(NC(=O)Nc2cccnc2)cc1Cl	4	0	6	21*	-1
C=CC(C)(C)c1[nH]cnc1/C=C1\NC(=O)C(C(C)C)NC1=O (stereo unspecified)	5	3	32*	/	0
Cc1[nH]n(-c2cccc3ccccc23)c(=O)c1C=Nc1ccc2[nH]c(=O)[nH]c2c1	0	1	35*	-1	-8
C/C(=N/NC(N)=S)c1cc2ccc(O)cc2oc1=O	129*	-1	-4	3	0
O=C(C1CCCN1S(=O)(=O)c1cccc2ccccc12)N1CCN(c2ccccc2)CC1 (stereo unspecified)	/	-3	/	/	/
CN(C)c1ccc(/C=N/NC(=O)c2nnn(-c3nonc3N)c2CN(C)c2ccccc2)cc1	8	-1	31*	8	i
Cc1cc(-c2nc3cccnc3s2)ccc1NS(=O)(=O)c1ccc2c(c1)OCCO2	+	4	31	4	0
COc1ccc(/C=N/N=C/c2ccc(OC)c(O)c2)cc1O	-2	9	50*	5	0
Cc1ccccc1S(=O)(=O)/N=C(/Nc1nc2ccccc2s1)c1ccccc1	3	-3	44*	/	i
c1ccc2c(c1)CCN(c1ncnc3c1[nH]c1ccccc13)C2	10	20	6	/	-4
Brc1ccc2nc(-c3c[nH]c4ccccc34)cn2c1	-2	10	7	-5	-1
COc1ccc(-c2nsc(C(=O)N(c3ccc(F)cc3)C(C(=O)NC3CCCC3)c3ccc(OC)cc3)c2N)cc1 (stereo unspecified)	-1	3	31*	3	6
CC(=O)c1sc(NC(=O)c2ccccc2)nc1-c1ccccc1	-1	1	6	2	1
CSc1ccc(/C=N/n2nnnc2N)cc1	18	-12	43*	-1	-6
C#CCSc1nnc(-c2sc(-c3ccccc3)nc2C)n1C	36*	-8	7	-2	0
O=C1CC2(CCN(C(=O)c3ccc(F)cc3)CC2)Oc2ccccc21	7	0	8	/	i
COC(=O)[C@]12CCCCC=C1N(Cc1cccc3ccccc13)C(=O)[C@H](CC(=O)NCCCN1CCCC1=O)C2	/	-3	/	/	/
O=C(/C=C\N1CCOCC1)c1ccc(Br)cc1	-3	7	24	5	0
C[C@@H]1COC(=O)[C@@H](NC(=O)OCC2c3ccccc3-c3ccccc32)C/C=C\C[C@@H](CC(=O)N(CCO)Cc2ccccc2)C(=O)N1	2	14	-4	/	-1
CCn1cc(/C=C(\NC(=O)c2ccc(C)cc2)C(=O)NCCCN2CCOCC2)c2ccccc21	1	-7	41*	-1	i
C/C=C(/C)C(=O)OC(C)(C)[C@@H]1Cc2c(ccc3ccc(=O)oc23)O1	+	-3	8	2	0
CCOc1ccccc1Nc1cc2n(c(=O)n1)CCc1cc(OC)c(OC)cc1-2	-2	3	34*	-3	-1
COC(=O)c1ccc2nc(-c3ccc(OC)c(OC)c3)c(Cc3ccsc3)n2c1	3	-2	/	/	/
COc1ccc2cc(-c3ccccc3)c(=O)oc2c1	+	3	30	2	-2
SMILES	Mtb FBA inh	PrPC surface inh	GDH-TPI counter	3CLpro inhibitor	BH1578 lux ind
CCC(=O)N1CCCC1(C)C(=O)Nc1ccc2nc(C)ccc2c1 (stereo unspecified)	6	7	0	/	i
N=C1C(c2nc3ccccc3s2)=C(O)CN1NC(=O)c1ccco1	8	4	47*	-1	i
COc1ccc(C(=O)Nc2cccc(/C=C(\CCC(=O)O)c3nc4ccccc4s3)c2)cc1	2	-6	32*	-1	0
CCCCNC(=O)OC1CCC12CCC(c1ccccc1)CC2 (stereo unspecified)	/	3	/	/	/
CCc1ccc(N(C(=O)c2snc(C(N)=O)c2N)C(C(=O)NC2CCCC2)c2ccco2)cc1 (stereo unspecified)	3	-8	5	3	-2
COCCNC(=O)Cc1c(C)c2cc3c(cc2oc1=O)OC(C)(C)CC3	165*	-1	16	2	-1
CCCCC(=O)NC1(C(F)(F)F)NC(=O)N(Cc2ccccc2)C1=O (stereo unspecified)	5	2	-4	3	-2
Nc1cc(C(=O)O)c(Oc2ccc(Cl)cc2Cl)cc1C(=O)O	+	5	-1	-2	0
Cc1cc(=O)oc2cc(NC(=O)CCC(=O)O)ccc12	197*	3	9	-4	i
O=C(N/N=C/c1ccc2c(c1)OCO2)C1COc2ccccc2O1 (stereo unspecified)	-1	10	15	2	-7
S=c1nc(-c2ccccc2)n(CCN2CCOCC2)c2c1CCCC2	4	3	51*	1	-1
COc1ccc(-c2nc(C#N)c(N3CCC(C)CC3)o2)cc1	115*	-4	4	-5	1
CN(CCO)c1ccc(C=NNc2ccc([N+](=O)[O-])cc2S(=O)(=O)Nc2ccccc2C(=O)O)cc1	-19	-10	33*	/	i
CCOC(=O)c1cc2c(nc1N)CCCC2	139*	-3	17	5	-1
Fc1ccc(NC(=S)NCCN2CCOCC2)c(F)c1F	3	0	-11	-1	0
Cc1nc(N2CCN(C(=O)c3ccc(Cl)cc3)CC2)c(C#N)c2c1COC(C)(C)C2	38*	9	13	-2	i
CCc1cc2c(nc1CC)CCCN2Cc1ccccc1C(F)(F)F	/	4	/	/	/
COc1ccc(Cc2nnc3n2N=C(c2cc4ccccc4o2)CS3)cc1OC	-2	-1	41*	-3	-6
CC1(C)Cc2c(c(=S)nc(-c3ccccc3)n2CCN2CCOCC2)CO1	2	1	51*	-2	-1
O=C(c1ccc(-c2nc3ccccc3s2)o1)N1CCN(c2ccccc2O)CC1	0	-16	16	-3	i
O=C(N/N=C/c1ccc2c(c1)OCO2)c1cc(-c2ccncc2)nc2ccccc12	-7	5	23	-2	-1
CC(=O)C(Sc1nn(C)c(=S)s1)C(=O)Nc1ccccc1 (stereo unspecified)	-1	-4	14	0	25*
Cn1c(C(=O)NC2CCCCC2)cc2c(=O)n3ccccc3nc21	114*	-12	12	10	1
Cc1ccccc1C(=O)Nc1cccc(NC(=O)c2ccc(-c3ccc(Br)cc3)o2)c1	-2	-1	34*	3	i
Cc1cc(/C=C(\C#N)C(=O)OCC#N)c(C)n1CC(C)C	1	-4	8	1	0
SMILES	Mtb FBA inh	PrPC surface inh	GDH-TPI counter	3CLpro inhibitor	BH1578 lux ind
Cc1cc(C(=O)N2CCC2(C)C(=O)NS(=O)(=O)c2ccccc2Cl)nn1C (stereo unspecified)	-1	1	5	/	i
CCCOc1ccc(/C=N/n2nnnc2N)cc1OC	9	-3	30	0	0
CC(=O)Oc1ccc2cc(-c3cccnc3)c(=O)oc2c1	+	-9	16	/	5
Cc1cc(C(=O)N/N=C/c2ccc3c(c2)OCO3)c2ccccc2n1	-2	8	40*	4	-1
CCOC(=O)c1c(C)oc2ccc(OS(C)(=O)=O)cc12	-2	7	-7	-4	0
CCN(CC)Cc1c(O)ccc2c(=O)c(-c3ccccc3OC)coc12	116*	3	15	-1	1
COc1ccc(CC(=O)N(Cc2ccccc2)c2ccc(C)cc2)cc1OC	-3	1	-3	3	-1
